Source: PubChem BioAssay (NCATS)
Values without a mark were called inactive. For part of these data: Entries with a potency or affinity are not part of this list. Activity calls are given as the source filed them.

Assays:
[1] = Ebola virus entry assay, green fluorescence channel
[2] = Ebola virus entry assay, blue channel fluorescence
Throughout, for efficacy: 0% is about no effect.

Row | Compound | efficacy [1] | outcome [2] | AC50 [2]
1 | O=C1Nc2ccc(Cl)cc2[C@@](C#CC2CC2)(C(F)(F)F)O1 | -11.3% | inactive | –
2 | CC(C)Nc1cccnc1N1CCN(C(=O)c2cc3cc(NS(C)(=O)=O)ccc3[nH]2)CC1 | -26% | inactive | –
3 | O[C@@H]1CO[C@H]2[C@@H]1OC[C@@H]2O | 15.8% | inactive | –
4 | CCCc1cc(=O)[nH]c(=S)[nH]1 | 10.6% | inactive | –
5 | O=c1n(CCCN2CCN(c3cccc(Cl)c3)CC2)nc2ccccn12 | 33.5% | inactive | –
6 | CCOc1ccccc1OCCN[C@H](C)Cc1ccc(OC)c(S(N)(=O)=O)c1 | -10.5% | inactive | –
7 | CCOC(=O)[C@H](CCc1ccccc1)N[C@@H](C)C(=O)N1[C@H](C(=O)O)C[C@@H]2CCC[C@@H]21 | -29.2% | inactive | –
8 | O=C1Cc2cc(CCN3CCN(c4nsc5ccccc45)CC3)c(Cl)cc2N1 | 34% | inactive | –
9 | Cn1cnc([N+](=O)[O-])c1Sc1ncnc2nc[nH]c12 | 14.5% | inactive | –
10 | O=C1CCc2ccc(OCCCCN3CCN(c4cccc(Cl)c4Cl)CC3)cc2N1 | -27% | inactive | –
11 | COc1ccccc1Oc1c(NS(=O)(=O)c2ccc(C(C)(C)C)cc2)nc(-c2ncccn2)nc1OCCO | -15.4% | inactive | –
12 | C=C(c1ccc(C(=O)O)cc1)c1cc2c(cc1C)C(C)(C)CCC2(C)C | 22.5% | inactive | –
13 | C=C(CC)C(=O)c1ccc(OCC(=O)O)c(Cl)c1Cl | 39.8% | inactive | –
14 | Fc1ccc([C@@H]2CCNC[C@H]2COc2ccc3c(c2)OCO3)cc1 | 101% | – | 5.62 µM (active)
15 | Cc1ccccc1C(=O)Nc1ccc(C(=O)N2CCCC(O)c3cc(Cl)ccc32)c(C)c1 (configuration not stated) | 54.1% | inactive | –
16 | COC(=O)C1=C(C)NC(C)=C(C(=O)OCC(C)C)C1c1ccccc1[N+](=O)[O-] (configuration not stated) | 55.8% | inactive | –
17 | Cc1c(O)cccc1C(=O)N[C@@H](CSc1ccccc1)[C@H](O)CN1C[C@H]2CCCC[C@H]2C[C@H]1C(=O)NC(C)(C)C | 83.4% | inactive | –
18 | CCC1C(=O)OCC1Cc1cncn1C (configuration not stated) | -25.5% | inactive | –

Row | Compound | efficacy [1] | outcome [2] | AC50 [2]
19 | CCCC(=O)Nc1ccc(OCC(O)CNC(C)C)c(C(C)=O)c1 (configuration not stated) | 8.06% | inactive | –
20 | CN(C)/N=N/c1nc[nH]c1C(N)=O | -24.1% | inactive | –
21 | CC(CN1c2ccccc2Sc2ccccc21)N(C)C (configuration not stated) | 81.3% | inactive | –
22 | CC(c1cc2ccccc2s1)N(O)C(N)=O (configuration not stated) | -17.4% | inactive | –
23 | CC[N+](C)(C)c1cccc(O)c1 | -13.4% | inactive | –
24 | COc1cc2c(cc1OC)C(=O)C(CC1CCN(Cc3ccccc3)CC1)C2 (configuration not stated) | 108% | inactive | –
25 | CCCN(CCc1cccs1)[C@H]1CCc2c(O)cccc2C1 | -47.6% | inactive | –
26 | CCCCc1ncc(/C=C(\Cc2cccs2)C(=O)O)n1Cc1ccc(C(=O)O)cc1 | -11.8% | inactive | –
27 | NC12CC3CC(CC(C3)C1)C2 | 15% | inactive | –
28 | CCN(CC)CCNC(=O)c1cc(Cl)c(N)cc1OC | -12.5% | inactive | –
29 | CN1CCC[C@@H]1CCO[C@](C)(c1ccccc1)c1ccc(Cl)cc1 | -151% | – | 3.55 µM (active)
30 | COC(=O)C1=C(C)NC(C)=C(C(=O)OCCN(C)Cc2ccccc2)C1c1cccc([N+](=O)[O-])c1 (configuration not stated) | -75% | inactive | –
31 | COc1cc2nc(N(C)CCCNC(=O)C3CCCO3)nc(N)c2cc1OC (configuration not stated) | 46.7% | inactive | –
32 | CCN1CCN(C(=O)N[C@@H](C(=O)N[C@@H]2C(=O)N3C(C(=O)O)=C(CSc4nnnn4C)CS[C@H]23)c2ccc(O)cc2)C(=O)C1=O | -23.3% | inactive | –
33 | NNc1nncc2ccccc12 | -27.3% | inactive | –
34 | CCc1c2c(nc3ccc(OC(=O)N4CCC(N5CCCCC5)CC4)cc13)-c1cc3c(c(=O)n1C2)COC(=O)[C@]3(O)CC | 45.7% | inactive | –
35 | Cc1nc(Nc2ncc(C(=O)Nc3c(C)cccc3Cl)s2)cc(N2CCN(CCO)CC2)n1 | 82.9% | inactive | –
36 | N[C@@H]1CONC1=O | -13.4% | inactive | –
